Results filed as inconclusive are left out. Calls of active or inactive are those of the source. Calls come from the whole dose curve; as a rule, active = well fitted curve in the direction sought with a large enough effect; inconclusive = small, poorly fitted or top-dose-only effect, or another doubt; inactive = no such curve, though single readings can be large; an effect the other way counts as inactive or inconclusive.
assay: qHTS of pediatric cancer cell lines to identify multiple opportunities for drug repurposing: Primary screen for BT-37 cells (AID 1347094); conditions: BT-37 viability, CellTiter-Glo luminescence, 48 h; series mostly up to 57.3 µM
Procedure, shortened: (§1)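 Primary screen of approved and investigational compounds on cells in growth media at 37 degrees C, 5% CO2. MIPE set at 11-point and NPC set at 8-point dilutions; viability scored by ATP-based luminescence at 48 hours.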
Potency is the fitted concentration of half-maximal effect.

Row | Compound | Potency
1 | COc1ccc(CC2SC(=O)NC2=O)cc1C(=O)NCc1ccc(C(F)(F)F)cc1 (stereo not drawn) | inactive
2 | CC[C@@]1(O)C(=O)OCc2c1cc1n(c2=O)Cc2cc3cc(O)ccc3nc2-1 | 0.0217 µM (active)
3 | C=CC(=O)Nc1cc2c(Nc3ccc(F)c(Cl)c3)ncnc2cc1C#CC(C)(C)N1CCN(C)CC1 | 3.85 µM (active)
4 | Cc1cc(N2CCOCC2)cc2[nH]c(-c3c(NC[C@@H](O)c4cccc(Cl)c4)cc[nH]c3=O)nc12 | 24.3 µM (active)
5 | O=C(C=Cc1cccc(S(=O)(=O)Nc2ccccc2)c1)NO | 7.03 µM (active)
6 | CC[C@H](CO)Nc1nc(NCc2ccccc2)c2ncn(C(C)C)c2n1 | 27.3 µM (active)

assay: qHTS of pediatric cancer cell lines to identify multiple opportunities for drug repurposing: Primary screen for NB-EBc1 cells (AID 1347095); conditions: NB-EBc1 neuroblastoma viability, CellTiter-Glo luminescence, 48 h; series mostly up to 46 µM
Procedure, shortened: as §1

Row | Compound | Potency
7 | CCN1CCN(Cc2ccc(-c3cc4c(N[C@H](C)c5ccccc5)ncnc4[nH]3)cc2)CC1 | 0.0469 µM (active)
8 | CCc1c2c(nc3ccc(O)cc13)-c1cc3c(c(=O)n1C2)COC(=O)[C@]3(O)CC | 0.001 µM (active)
9 | CNC(=O)c1ccc(N2C(=S)N(c3cnc(C#N)c(C(F)(F)F)c3)C(=O)C23CCC3)cc1F | 7.43 µM (active)
10 | Cc1ccc(C(=O)Nc2cccc(C(F)(F)F)c2)cc1-c1ccc2nc(NCCN3CCOCC3)ncc2c1 | 3.72 µM (active)
11 | CN1CCN(c2ccc3nc(-c4c(N)c5c(F)cccc5[nH]c4=O)[nH]c3c2)CC1 | 3.72 µM (active)
12 | Clc1cccc(-c2nnnn2Cc2cccnc2)c1Cl | inactive
13 | COc1cc(C)c(Sc2cnc(NC(=O)c3ccc(CNC(C)C(C)C)cc3)s2)cc1C(=O)N1CCN(C(C)=O)CC1 (stereo not drawn) | 18.7 µM (active)

Source: PubChem BioAssay (NCATS)
